In PubChem BioAssay (NCI):
This is part of a sample that, as a whole, favours compounds with a hit. Of some 79,000 tested, about 15% had one in any assay. The source made the active and inactive calls. Rule as the data show it: active = growth inhibition above about 70%; inactive = the rest.

Columns and labels:
[1] = NCI Yeast Anticancer Drug Screen. Data for the rad50 strain (AID 155);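 also: 0% = growth of vehicle-only cultures of the same strain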; details: S. cerevisiae rad50 strain growth inhibition, hits give high values
Summary of the method: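 Relative growth inhibition (compound vs vehicle) was measured in yeast with a defined repair-gene alteration.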

[2] = NCI Yeast Anticancer Drug Screen. Data for the mec2-1 strain (AID 157); details: S. cerevisiae mec2-1 strain, hits give high values
Summary of the method: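 Growth inhibition is read against vehicle-treated controls after compound exposure of the mec2-1 yeast strain, which is defective in DNA damage repair or cell cycle control.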

[3] = NCI Yeast Anticancer Drug Screen. Data for the sgs1 mgt1 strain (AID 161);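 also: 0% = growth of cultures given vehicle only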; details: S. cerevisiae sgs1 mgt1 strain, hits give high values
Summary of the method: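 This yeast growth screen uses a strain with defined DNA-repair lesions; compound-treated growth is compared with vehicle-treated growth.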

[4] = NCI Yeast Anticancer Drug Screen. Data for the cln2 rad14 strain (AID 165);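 also: 0% = growth equal to vehicle treated cultures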; details: S. cerevisiae cln2 rad14 strain, hits give high values
Summary of the method: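 Growth inhibition, relative to vehicle-treated controls, is the read-out. The test organism is a yeast strain with defined genetic alterations, cln2 rad14.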

[5] = NCI Yeast Anticancer Drug Screen. Data for the bub3 strain (AID 167); details: S. cerevisiae bub3 mutant strain, hits give high values
Summary of the method: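 Screening used yeast with an engineered genetic alteration affecting cell cycle control. Compound-exposed cultures were compared with vehicle cultures, and reduced growth was taken as inhibition.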

[6] = NCI Yeast Anticancer Drug Screen. Data for the mlh1 rad18 strain (AID 175); details: S. cerevisiae mlh1 rad18 strain growth inhibition, hits give high values
Summary of the method: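 Cells of a genetically altered yeast strain, deficient in DNA damage repair, were treated with compound. Their growth was then compared with that of vehicle-treated cultures to give inhibition.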

[7] = at 5.0 µM (retest, dose inferred, filed as 0.5)
[8] = at 50.0 µM (retest, dose inferred, filed as 5.0)

Measured: growth inhibition

C1=C(c2ccccc2)CCc2ccccc21
inactive: [1]; [7] 1% | [1]; [8] 14% | [1]; at 50.0 µM 12.7% | [2]; [7] 5% | [2]; [8] -1% | [2]; at 50.0 µM -11.5% | [3]; [7] 5% | [3]; [8] 14% | [3]; at 50.0 µM -1.95% | [4]; [7] 0% | [4]; [8] -14% | [4]; at 50.0 µM 50.9% | [5]; [7] -3% | [5]; [8] 3% | [5]; at 50.0 µM 2.6% | [6]; [7] -4% | [6]; [8] 3% | [6]; at 50.0 µM 1.5%

FC(F)(F)C(F)(F)C1(F)C(F)(F)C(F)(F)C(F)(F)C(F)(F)C1(F)F
inactive: [1]; [7] -1% | [1]; [8] -2% | [2]; [7] -2% | [2]; [8] 1% | [3]; [7] -1% | [3]; [8] -3% | [4]; [7] 1% | [4]; [8] -8% | [5]; [7] 3% | [5]; [8] 4% | [6]; [7] 2% | [6]; [8] -2%
active: [1]; at 50.0 µM 99.7% | [2]; at 50.0 µM 99.5% | [3]; at 50.0 µM 99.6% | [4]; at 50.0 µM 97.2% | [5]; at 50.0 µM 99.5% | [6]; at 50.0 µM 99.2%

COc1ccc(-c2csc(C)n2)cc1OC
inactive: [1]; [7] 5% | [1]; [8] 1% | [1]; at 50.0 µM 21.4% | [2]; [7] 2% | [2]; [8] 4% | [2]; at 50.0 µM 3.35% | [3]; [7] 1% | [3]; [8] 7% | [3]; at 50.0 µM 16.1% | [4]; [7] 3% | [4]; [8] -3% | [4]; at 50.0 µM 30.3% | [5]; [7] 0% | [5]; [8] 9% | [5]; at 50.0 µM 0.25% | [6]; [7] 2% | [6]; [8] 11% | [6]; at 50.0 µM 8.5%

CCCC(CCC)NCCOC(=O)C(CC)c1ccccc1 (stereo not given)
active: [1]; at 50.0 µM 88% | [3]; at 50.0 µM 88.3% | [5]; [8] 75% | [6]; at 50.0 µM 75%
inactive: [1]; [7] 3% | [1]; [8] 42% | [2]; [7] -5% | [2]; [8] 23% | [2]; at 50.0 µM 15.9% | [3]; [7] 12% | [3]; [8] 63% | [4]; [7] -35% | [4]; [8] 62% | [4]; at 50.0 µM 55.9% | [5]; [7] 7% | [5]; at 50.0 µM 49.6% | [6]; [7] 4% | [6]; [8] 47%

CC1CCC(C(O)(C(=O)O)C2CCC(C)CC2)CC1 (stereo not given)
inactive: [1]; [7] 23% | [1]; [8] 30% | [1]; at 50.0 µM 37.9% | [2]; [7] 26% | [2]; [8] 39% | [2]; at 50.0 µM 19.3% | [3]; [7] 34% | [3]; [8] 61% | [3]; at 50.0 µM 10.2% | [4]; [8] 57% | [4]; at 50.0 µM 47.6% | [5]; [7] 25% | [5]; [8] -73% | [5]; at 50.0 µM 49.1% | [6]; [7] 15% | [6]; [8] 23% | [6]; at 50.0 µM 49.7%
active: [4]; [7] 78%
